L3MBTL1 inh: qHTS Assay for the Inhibitors of L3MBTL1; AlphaScreen L3MBTL1–H3K9me1 peptide binding; Potency, µM (series often up to 57.1 µM), for the others: at the highest dose activity, negative = inhibition, actives largely listed as inhibitors; 230,000 tested, 0.66% active; AID 485360, 2010; further: on the % scale 0 is the no-effect control and ±100 the full control effect; nearly all actives have a fitted effect of over 60% in size
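L3MBTL1 (50 nM) pre-complexed 30 min with biotinylated H3(1-15)K9me1 peptide (75 nM), then compounds added for 30 min at room temperature; AlphaScreen streptavidin donor/nickel chelate acceptor beads (10 ug/mL final) read after 30 min dark incubation.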
BAZ2B block: qHTS Assay for Inhibitors of BAZ2B; Bromodomain adjacent to zinc finger domain protein 2B (Homo sapiens), Q9UIF8; AlphaScreen BAZ2B-H3K14Ac peptide displacement; Potency, µM (series often up to 114 µM), inactives show at the top dose activity change, negative = inhibition, actives largely listed as inhibitors; 360,000 tested, 4.4% active; AID 504333, 2011; further: on the % scale 0 is the no-effect control and ±100 the full control effect; nearly all actives have a fitted effect of over 60% in size
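Protein-peptide AlphaScreen: BAZ2B 50 nM, b-H3K14Ac 50 nM, 1x PBS pH 7.4 + 0.01% Tween-20. Preincubation 30 min RT; cpd 30 min RT (top 110 uM); beads 20 min RT, light-protected.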
HP1b binding inh: HTS for Inhibitors of HP1-beta Chromodomain Interactions with Methylated Histone Tails; AID 540317, 2011; 390,000 tested, 0.56% active; Chromobox protein homolog 1 (Homo sapiens), P83916; Potency, µM (doses to about 114 µM), inactives show at the highest dose activity change, negative = inhibition, hits mostly inhibitors; AlphaScreen HP1-beta / biotin-H3K9me3 peptide binding; further: nearly all actives have a fitted effect of over 70% in size
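Compound inhibition of the preformed complex between 50 nM HP1-beta and 50 nM biotinylated H3K9me3 peptide was read by AlphaScreen. Buffer was PBS pH 7.4 with 0.01% Tween-20. Incubations ran 30 min at room temperature, with 10 ug/mL donor/acceptor beads.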
Sfp PPTase inh: qHTS Assay for Inhibitors of Bacillus subtilis Sfp phosphopantetheinyl transferase (PPTase); Potency, µM, inactives show largest response in the series, negative = inhibition, usual class: inhibitors; Biochemical Sfp PPTase activity, qHTS; 310,000 tested, 3.5% active; 4'-phosphopantetheinyl transferase ffp (Bacillus subtilis), Q9F4F7; AID 1490, 2009;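 further: the enzyme is Sfp with the accession as filed and its product quenches rhodamine fluorescence; 0% = enzyme reaction without inhibitor and -100% = no enzyme wells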
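After 15 min at room temperature with compound, 15 nM Sfp received 5 uM rhodamine-CoA plus 12.5 uM BHQ-2-ybbR (50 mM Hepes pH 7.6, 10 mM MgCl2). Rate came from the fluorescence difference over 30 min, ex 525/em 598 nm.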
JMJD2A Tudor inh: qHTS Assay for Inhibitors of JMJD2A-Tudor Domain; Potency, µM (series often up to 114 µM), inactives show at the highest dose activity change, negative = inhibition, usual class: inhibitors; 390,000 tested, 4.4% active; AlphaScreen JMJD2A-Tudor / H3K4me3 peptide binding; AID 504339, 2011; Lysine-specific demethylase 4A (Homo sapiens), O75164; further: on the % scale 0 is the no-effect control and ±100 the full control effect; nearly all actives have a fitted effect of over 50% in size
Target sequence (O75164 whole entry, looked up, the tested form may be a part): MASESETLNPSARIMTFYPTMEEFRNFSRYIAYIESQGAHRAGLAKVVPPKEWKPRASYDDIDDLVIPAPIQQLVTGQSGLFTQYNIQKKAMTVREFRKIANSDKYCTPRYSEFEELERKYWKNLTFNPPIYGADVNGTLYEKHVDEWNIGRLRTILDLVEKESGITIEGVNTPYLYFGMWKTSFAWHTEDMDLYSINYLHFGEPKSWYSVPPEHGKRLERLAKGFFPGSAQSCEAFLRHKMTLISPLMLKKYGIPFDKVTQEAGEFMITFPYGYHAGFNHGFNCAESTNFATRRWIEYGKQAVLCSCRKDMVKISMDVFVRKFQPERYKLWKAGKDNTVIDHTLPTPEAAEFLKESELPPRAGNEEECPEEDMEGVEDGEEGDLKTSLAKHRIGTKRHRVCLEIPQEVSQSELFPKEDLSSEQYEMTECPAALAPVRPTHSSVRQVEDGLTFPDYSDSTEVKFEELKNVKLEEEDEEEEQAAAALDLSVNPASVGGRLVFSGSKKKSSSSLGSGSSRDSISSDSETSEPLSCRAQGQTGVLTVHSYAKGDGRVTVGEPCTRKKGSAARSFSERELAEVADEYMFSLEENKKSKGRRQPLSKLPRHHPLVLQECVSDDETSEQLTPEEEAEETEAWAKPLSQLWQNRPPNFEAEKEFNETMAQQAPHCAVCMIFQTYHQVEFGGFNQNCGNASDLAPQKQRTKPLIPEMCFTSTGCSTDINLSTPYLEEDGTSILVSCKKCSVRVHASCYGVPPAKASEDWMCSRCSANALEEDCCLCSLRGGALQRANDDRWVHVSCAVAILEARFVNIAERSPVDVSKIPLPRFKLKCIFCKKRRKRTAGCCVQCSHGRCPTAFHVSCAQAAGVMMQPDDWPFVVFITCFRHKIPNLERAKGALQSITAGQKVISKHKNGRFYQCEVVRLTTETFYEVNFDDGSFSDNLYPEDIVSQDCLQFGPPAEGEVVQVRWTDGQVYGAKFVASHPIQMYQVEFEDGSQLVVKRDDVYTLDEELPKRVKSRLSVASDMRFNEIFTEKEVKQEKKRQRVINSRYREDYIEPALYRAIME
G9a inh: qHTS Assay for Inhibitors of Histone Lysine Methyltransferase G9a. Histone-lysine N-methyltransferase EHMT2 (Homo sapiens), Q96KQ7. G9a H3K9 monomethylation, AlphaScreen, 2 h. 350,000 tested, 8.8% active. Potency, µM (doses to about 102 µM), for the others: at the top dose activity, negative = inhibition, hits mostly inhibitors. AID 504332, 2011; further: on the % scale 0 is the no-effect control and ±100 the full control effect; nearly all actives have a fitted effect of over 75% in size
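Chemiluminescent proximity detection of H3K9 monomethylation, read after 10 min bead incubation in the dark. Reaction: 20 nM G9a, 500 nM biotin-H3K9 peptide, 20 uM SAM cofactor, 2 h, room temperature, following 15 min enzyme-compound preincubation.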
Active calls of the source: *; [ ] = dose if it differs, or a comment. The list is not random: actives were taken first. Their share in the collection is about 12%. The call rests on the fitted dose curve; in most records, active means well fitted curve in the direction sought with a large enough effect; inconclusive means small, poorly fitted or top-dose-only effect, or another doubt; inactive means no such curve, though single readings can be large; an effect the other way counts as inactive or inconclusive. Potency means the concentration at half of the fitted maximal effect.

`COc1ccc(OC)c(NC(=O)CCN2CCCC(C)C2)c1` (stereo unspecified) gave L3MBTL1 inh -7%, BAZ2B block 8%, HP1b binding inh 24%, Sfp PPTase inh 16%, JMJD2A Tudor inh -17% and G9a inh inconclusive.
`CCc1nn(CC(=O)NCc2ccc(OC)c(OC)c2)c(=O)c2cc3sc(C)cc3n12` gave BAZ2B block 3%, HP1b binding inh 1%, JMJD2A Tudor inh -15% and G9a inh -1%[59 µM].
For COc1cc(/C=C2\NC(=O)NC2=O)cc(Br)c1OC the results were BAZ2B block -2%, HP1b binding inh 2%, Sfp PPTase inh -8%, JMJD2A Tudor inh -7% and G9a inh 80%.
COc1cccc(NC(=O)C2CCN(C(=O)[C@@H]3Cc4ccccc4CN3)CC2)c1 was read as BAZ2B block -19%, HP1b binding inh 32%, Sfp PPTase inh 5%, JMJD2A Tudor inh -20% and G9a inh inconclusive.
`CNC(=O)c1sccc1SCc1c(Cl)cccc1Cl` gave BAZ2B block -3%, HP1b binding inh 44%, Sfp PPTase inh -5%, JMJD2A Tudor inh 11% and G9a inh 11%.
CC(C)(C)NC(=O)C(c1ccc(O)cc1)N(Cc1ccco1)C(=O)Cn1nnc(-c2cccs2)n1 (stereo unspecified) was read as L3MBTL1 inh -4%, BAZ2B block -32%, HP1b binding inh 2%, Sfp PPTase inh -23%, JMJD2A Tudor inh inconclusive and G9a inh 20µM*.
For CC(C)CC1=NN(C(=O)c2ccncc2)C(O)(C(F)(F)F)C1 (stereo unspecified) the results were L3MBTL1 inh -9%, BAZ2B block 1%, HP1b binding inh 10%, Sfp PPTase inh 20%, JMJD2A Tudor inh 40µM* and G9a inh 2%.
Screening CCn1c(-c2cc(OC)c(OC)c(OC)c2)n[nH]c1=S returned BAZ2B block -8%, HP1b binding inh 42%, Sfp PPTase inh 2%, JMJD2A Tudor inh 7.9µM* and G9a inh inconclusive.
Screening O=C1c2ccccc2C(Nc2ccc(F)c(Cl)c2)N1c1ccccn1 (stereo unspecified) returned BAZ2B block -1%, HP1b binding inh 43%, Sfp PPTase inh 8%, JMJD2A Tudor inh -3% and G9a inh inconclusive.
`C#CCOCCOCCOCCNc1nc(N2CCOCC2)nc(N2CCN(C(=O)[C@H](Cc3cc4ccccc4[nH]3)n3cc([C@@H](N)CC(C)C)nn3)CC2)n1` gave L3MBTL1 inh -1%, BAZ2B block -34%, HP1b binding inh -9%, Sfp PPTase inh -22%, JMJD2A Tudor inh inconclusive and G9a inh inconclusive.
O=C(CC1C(=O)NCCN1Cc1ccc(-c2ccccc2)cc1)NCCOc1cccnc1 (stereo unspecified) was read as L3MBTL1 inh -4%, BAZ2B block -9%, HP1b binding inh 11%, Sfp PPTase inh -14%, JMJD2A Tudor inh -28% and G9a inh 50µM*.
For COCCSc1ccccc1C(=O)Nc1cc([N+](=O)[O-])ccc1OC the results were L3MBTL1 inh 1%, BAZ2B block -17%, HP1b binding inh 18%, Sfp PPTase inh 17%, JMJD2A Tudor inh -14% and G9a inh 40µM*.
Cc1cc(C)cc(NC(=O)C2CCN(S(C)(=O)=O)CC2)c1 was read as L3MBTL1 inh 1%[2.29 µM], BAZ2B block 4%, HP1b binding inh 5%, Sfp PPTase inh 9%, JMJD2A Tudor inh -6% and G9a inh -10%[0.501 µM].
For CCOC(=O)N1CCc2c(sc3c2c(=O)n(Cc2ccccc2)c(=O)n3CC(=O)Nc2ccc(C)c(C)c2)C1 the results were BAZ2B block -11%, HP1b binding inh 16%, JMJD2A Tudor inh -19% and G9a inh 1%[59 µM].

Screening results (PubChem)
